For one assay, the system named is TAB109. Nature of the assay: qHTS profiling for inhibitors of Plasmodium falciparum proliferation (AID 504749). Note: nearly all actives have a fitted effect of over 60% in size. The note with it: P. falciparum in erythrocytes, SYBR Green DNA, 72 h; series mostly up to 28.7 µM. An outline of the steps:
(§1)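 Readout was DNA-dye fluorescence from lysed cultures, ex 485/em 535 nm. Parasitized red cells had grown 72 h with compound; data scaled between 0.29 uM artemisinin and DMSO wells and corrected using vehicle-only plates.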

A further assay deals with TAB113. Described as above. The note with it: P. falciparum in erythrocytes, SYBR Green DNA, 72 h; series mostly up to 28.7 µM. An outline of the steps:
as §1

The next assay relates to TAB165. The assay is described as above. To be noted: P. falciparum in erythrocytes, SYBR Green DNA, 72 h; series mostly up to 28.7 µM. An outline of the steps:
as §1

The subject of the next assay is W2. The assay is described as above. To be noted: P. falciparum in erythrocytes, SYBR Green DNA, 72 h; series mostly up to 28.7 µM. An outline of the steps:
as §1

The next assay concerns CRL-7250. Kind of assay: Cytotoxic Profiling of Annotated Libraries Using Quantitative High-Throughput Screening (AID 1296008). For max response: % is set by controls: 0 for no effect and ±100 for the full control effect. Note: nearly all actives have a fitted effect of over 60% in size. To be noted: Five cell lines viability, CellTiter-Glo ATP luminescence, 48-72 h; max response: hits give low values. An outline of the steps:
(§2)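 Cells exposed to compounds for 48 or 72 hr at 37 degrees Celsius. Viability read as ATP-coupled luminescence with CellTiter-Glo after 10 min at room temperature.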

Another assay concerns HEK293. The assay is described as above. To be noted: Five cell lines viability, CellTiter-Glo ATP luminescence, 48-72 h; max response: hits give low values. The essentials: as §2
For orientation: In ATP-based viability assays light output follows the ATP content of the culture.

In the next assay the test system is NIH3T3. The assay is described as above. To be noted: Five cell lines viability, CellTiter-Glo ATP luminescence, 48-72 h; max response: hits give low values. The essentials:
as §2

In the next assay the test system is MCC-13. Nature of the assay: qHTS assay to identify novel small-molecules to repurpose for Merkel cell carcinoma treatment (AID 1296009). Note: nearly all actives have a fitted effect of over 60% in size. The note with it: MCC and control cell lines, CellTiter-Glo viability, 72 h; series mostly up to 46 µM. An outline of the steps:
(§3)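 Cells were incubated with compound for 72 hr at 37 degree celsius before CellTiter-Glo addition. Luminescence was normalized with no-cell wells as full cytotoxicity and DMSO as baseline.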

The next assay relates to MCC-26. The description is as above. To be noted: MCC and control cell lines, CellTiter-Glo viability, 72 h; series mostly up to 46 µM. The essentials:
as §3

For a further assay, the system named is MKL-1. The description is as above. To be noted: MCC and control cell lines, CellTiter-Glo viability, 72 h; series mostly up to 46 µM. An outline of the steps:
as §3

The next assay deals with MKL-2. The description is as above. To be noted: MCC and control cell lines, CellTiter-Glo viability, 72 h; series mostly up to 46 µM. An outline of the steps:
as §3

The subject of another assay is UISO. The description is as above. To be noted: MCC and control cell lines, CellTiter-Glo viability, 72 h; series mostly up to 46 µM. An outline of the steps:
as §3

The next assay relates to WaGa. Described as above. The note with it: MCC and control cell lines, CellTiter-Glo viability, 72 h; series mostly up to 46 µM. The essentials:
as §3

The test system of another assay is C33A. Nature of the assay: Primary qHTS to identify gynecologic anti-cancer compounds using libraries of approved drugs and bioactive compounds (AID 1345084). Note: nearly all actives have a fitted effect of over 55% in size. The note with it: Gynecologic cancer cell panel viability, ATPlite luminescence, 48 h; series mostly up to 57.5 µM. An outline of the steps:
(§4)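 Measured: luminescence after ATPlite addition (15 min, RT). Exposure: 48 h, 37 C, 5% CO2.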

For another assay, the system named is CAOV3. The assay is described as above. The note with it: Gynecologic cancer cell panel viability, ATPlite luminescence, 48 h; series mostly up to 57.5 µM. An outline of the steps: as §4
Assay [1] deals with HaCat. Kind of assay: Cytotoxic Profiling of Annotated Libraries Using Quantitative High-Throughput Screening (AID 1296008). For max response: % is set by controls: 0 for no effect and ±100 for the full control effect. Note: nearly all actives have a fitted effect of over 60% in size. To be noted: Five cell lines viability, CellTiter-Glo ATP luminescence, 48-72 h; max response: hits give low values. An outline of the steps:
as §2

The test system of another assay is KB-3-1. Described as above. The note with it: Five cell lines viability, CellTiter-Glo ATP luminescence, 48-72 h; max response: hits give low values. The essentials: as §2
Assay [2] relates to HACAT. Nature of the assay: qHTS assay to identify novel small-molecules to repurpose for Merkel cell carcinoma treatment (AID 1296009). Note: nearly all actives have a fitted effect of over 60% in size. To be noted: MCC and control cell lines, CellTiter-Glo viability, 72 h; at 44.8 µM (top of the series) unless noted. The essentials: as §3
The subject of a further assay is HEK293T. Described as above. To be noted: MCC and control cell lines, CellTiter-Glo viability, 72 h; at 44.8 µM (top of the series) unless noted. An outline of the steps:
as §3

Results filed as inconclusive are left out. Values without a mark were called inactive. The source made the active and inactive calls. Calls come from the whole dose curve; as a rule, active = well fitted curve in the direction sought with a large enough effect; inconclusive = small, poorly fitted or top-dose-only effect, or another doubt; inactive = no such curve, though single readings can be large; an effect the other way counts as inactive or inconclusive.
Potency is the fitted concentration of half-maximal effect.

`COc1ccc2c(c1)c1c3n2CCN(C)C3=NCC1`: the Potency result in the assay on TAB109, in the assay on TAB113, in the assay with TAB165, in the assay on W2, with MCC-13 and in the assay on MCC-26 was “inactive” in each case. The Potency entry in the assay with MKL-1, in the assay with MKL-2, with UISO, in the assay on WaGa, in the assay with C33A and with CAOV3 was “inactive” throughout. The compound was classed as inactive in the assay with CRL-7250. The max response in the assay with HEK293 was 3.32%; in the assay with NIH3T3, 0.478%.

Regarding `C[C@H]1[C@H]2CC[C@H]3[C@@H]4CC=C5C[C@@H](N(C)C)CC[C@]5(C)[C@H]4CC[C@]23CN1C`, the max response with CRL-7250 was -17.6%; in the assay on KB-3-1, 3.38%; in the assay with NIH3T3, 0.439%. Further, the compound was called inactive in the assay with HaCat [1] and in the assay with HACAT [2]. Moreover, the Potency result in the assay with MCC-13, in the assay with MCC-26, in the assay with MKL-2, in the assay with UISO, in the assay on WaGa and with C33A was “inactive” each time. In addition, in the assay on CAOV3, the Potency result was “inactive”.

For `C#C[C@]1(O)CC[C@H]2[C@@H]3[C@H](C)CC4=C(CCC(=O)C4)[C@H]3CC[C@@]21C`, the max response in the assay with CRL-7250 is -3.96%; in the assay with KB-3-1 it was -4.12%; with NIH3T3 it was -7.98%. Moreover, the call in the assay on HaCat [1] and in the assay on HACAT [2] was inactive. The Potency entry with MCC-13, in the assay with MCC-26, in the assay on MKL-1, in the assay with UISO, with C33A and in the assay on CAOV3 was “inactive” throughout. The Potency in the assay with WaGa is 18.8 µM (active).

In the case of `NC(N)=NN=C(/C=C/c1ccc([N+](=O)[O-])o1)/C=C/c1ccc([N+](=O)[O-])o1`, the Potency with TAB109 is 7.08 µM (active); in the assay on TAB165, 7.94 µM (active); in the assay on W2, 2.39 µM (active); in the assay with CRL-7250, 5.96 µM (active); in the assay with HEK293 it was 4.73 µM (active); in the assay with NIH3T3, 6.68 µM (active). Moreover, the Potency was 2.66 µM (active) in the assay on MCC-13; 2.66 µM (active) with MCC-26; 0.376 µM (active) in the assay on MKL-1; 0.237 µM (active) in the assay with MKL-2; 0.841 µM (active) with UISO; 0.237 µM (active) in the assay with WaGa. Also, in the assay on C33A, the Potency is 12.6 µM (active).

Take `NC(=O)c1ccccc1O`: the Potency result with TAB109, in the assay on TAB113, in the assay with TAB165, in the assay with W2, in the assay on MCC-13 and with MCC-26 was “inactive” each time. Moreover, the Potency result with MKL-1, in the assay on MKL-2, in the assay with UISO, in the assay with WaGa and with C33A was “inactive” throughout. Moreover, the max response in the assay with CRL-7250 was 2.66%; in the assay on NIH3T3 it was -3.05%. The result in the assay with HEK293 and with HEK293T was inactive.

Take `CCN(CC)CCOC(=O)C(Cc1cccc2ccccc12)CC1CCCO1` (stereo not drawn): the max response in the assay with CRL-7250 was -0.146%; in the assay with KB-3-1 it was 13.9%; in the assay on NIH3T3, 3.27%. In addition, the outcome with HaCat [1] and in the assay on HACAT [2] was inactive. Further, the Potency result in the assay with MCC-13, in the assay on MCC-26, in the assay with MKL-1, in the assay with MKL-2, with UISO and with WaGa was “inactive” each time. Also, the Potency entry with C33A and in the assay on CAOV3 was “inactive” throughout.

With `CCN(CC)CCNc1ccc(CO)c2sc3ccccc3c(=O)c12`, the Potency in the assay on TAB109 was 1.58 µM (active); in the assay with TAB113, 1.12 µM (active); in the assay with TAB165 it was 0.794 µM (active); with W2 it was 0.675 µM (active); with CRL-7250, 18.8 µM (active); in the assay on HEK293, 7.5 µM (active). Moreover, the Potency in the assay with NIH3T3 was 23.7 µM (active); in the assay on MCC-13 it was 26.6 µM (active); with MKL-1, 10.6 µM (active); in the assay with MKL-2 it was 3.35 µM (active); in the assay with UISO it was 5.96 µM (active); in the assay on CAOV3, 22.4 µM (active).

`O=C(Nc1cccc(C2=NCCN2)c1)Nc1cccc(C2=NCCN2)c1`: the Potency in the assay with TAB109 is 2.82 µM (active); with TAB113, 7.94 µM (active); in the assay with TAB165 it was 2.51 µM (active); in the assay with W2, 1.69 µM (active). Moreover, the compound was called inactive with CRL-7250. Also, the values for the max response in the assay with HaCat [1], in the assay on KB-3-1 and in the assay with NIH3T3 were -0.992%, -7.99% and 1.41%, respectively. For the same compound, the Potency result in the assay on MCC-13, in the assay on MCC-26, with MKL-1, with MKL-2, in the assay on UISO and in the assay with WaGa was “inactive” throughout. Moreover, the Potency entry with C33A and in the assay with CAOV3 was “inactive” each time.

For the origin of these results see PubChem BioAssay (NCATS).
